# Unmarked numbers belong to inactive results. Calls of active or inactive are those of the source. Cut-off read from the data, not from the text of the source: active = inhibition above about 50%; inactive = the rest.
# Target: Vascular endothelial growth factor receptor 2 (Homo sapiens) (UniProt P35968)
# Test: Biochemical primary assay, inhibitors of H. sapiens VEGFR2, LANCE Ultra time-resolved FRET readout, NPC library (AID 1117353)
# Details: LANCE Ultra TR-FRET kinase assay; at 20 µM (top of the series)
# Sequence of Vascular endothelial growth factor receptor 2 (Homo sapiens) (P35968 whole entry, looked up): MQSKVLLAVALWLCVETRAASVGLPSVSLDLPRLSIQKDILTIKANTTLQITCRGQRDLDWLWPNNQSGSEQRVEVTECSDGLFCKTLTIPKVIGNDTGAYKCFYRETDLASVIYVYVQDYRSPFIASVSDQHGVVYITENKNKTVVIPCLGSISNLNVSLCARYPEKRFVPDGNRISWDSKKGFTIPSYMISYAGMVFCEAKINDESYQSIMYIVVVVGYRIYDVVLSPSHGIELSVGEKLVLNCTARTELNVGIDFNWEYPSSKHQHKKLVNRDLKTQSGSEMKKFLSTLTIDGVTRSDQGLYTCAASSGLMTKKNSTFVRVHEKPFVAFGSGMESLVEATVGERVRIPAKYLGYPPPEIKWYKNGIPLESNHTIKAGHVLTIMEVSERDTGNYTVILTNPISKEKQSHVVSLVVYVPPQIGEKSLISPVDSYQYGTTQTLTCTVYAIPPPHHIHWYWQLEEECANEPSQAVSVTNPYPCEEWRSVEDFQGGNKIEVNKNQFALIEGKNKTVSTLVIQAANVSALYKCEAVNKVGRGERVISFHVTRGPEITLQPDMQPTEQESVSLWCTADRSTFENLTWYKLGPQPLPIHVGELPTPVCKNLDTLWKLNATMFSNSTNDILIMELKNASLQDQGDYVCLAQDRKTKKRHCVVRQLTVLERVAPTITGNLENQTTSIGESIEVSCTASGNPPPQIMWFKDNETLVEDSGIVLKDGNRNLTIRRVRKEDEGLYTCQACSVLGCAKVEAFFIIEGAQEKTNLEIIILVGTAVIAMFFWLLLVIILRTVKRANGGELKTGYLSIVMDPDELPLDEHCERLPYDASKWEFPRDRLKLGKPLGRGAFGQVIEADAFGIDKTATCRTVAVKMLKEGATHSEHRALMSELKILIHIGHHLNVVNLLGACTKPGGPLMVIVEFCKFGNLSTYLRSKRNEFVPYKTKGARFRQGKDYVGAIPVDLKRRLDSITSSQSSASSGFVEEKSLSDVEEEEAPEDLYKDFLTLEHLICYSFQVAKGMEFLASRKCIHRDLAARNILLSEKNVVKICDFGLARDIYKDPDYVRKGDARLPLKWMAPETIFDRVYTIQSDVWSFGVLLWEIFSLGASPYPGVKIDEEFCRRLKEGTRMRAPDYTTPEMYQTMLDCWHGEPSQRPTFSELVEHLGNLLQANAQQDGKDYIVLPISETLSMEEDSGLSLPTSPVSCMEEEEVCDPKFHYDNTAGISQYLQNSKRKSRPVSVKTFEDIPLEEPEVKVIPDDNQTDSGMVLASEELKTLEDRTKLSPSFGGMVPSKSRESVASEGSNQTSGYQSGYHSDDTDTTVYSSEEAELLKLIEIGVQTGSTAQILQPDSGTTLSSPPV
row,Compound,inhibition
1,Cn1cnc([N+](=O)[O-])c1Sc1ncnc2nc[nH]c12,-18.2%
2,CCCCc1oc2ccccc2c1C(=O)c1cc(I)c(OCCN(CC)CC)c(I)c1,22.9%
3,CNC(=O)c1ccccc1Sc1ccc2c(/C=C/c3ccccn3)n[nH]c2c1,100% (active)
4,CC(=O)[C@]1(O)Cc2c(O)c3c(c(O)c2[C@@H](O[C@H]2C[C@H](N)[C@H](O)[C@H](C)O2)C1)C(=O)c1ccccc1C3=O,-143%
5,COc1ccc(-c2ccc3cc(C(=O)O)ccc3c2)cc1C12CC3CC(CC(C3)C1)C2,96.3% (active)
6,C[n+]1c2cc(N)ccc2cc2ccc(N)cc21 (tested in a mixture with another compound),-22%
7,COc1cc([C@@H]2c3cc4c(cc3[C@H](O)[C@H]3COC(=O)[C@H]23)OCO4)cc(OC)c1OC,28.2%
8,O=C(NOCC1CC1)c1ccc(F)c(F)c1Nc1ccc(I)cc1Cl,12.4%
9,Nc1nc(=S)c2[nH]cnc2[nH]1,-5.99%
10,CCc1nc(N)nc(N)c1-c1ccc(Cl)cc1,17%
11,Cc1cc(C)c(/C=C2\C(=O)Nc3ccccc32)[nH]1,98.7% (active)
12,COC(=O)Nc1nc2ccc(C(=O)c3ccccc3)cc2[nH]1,74.1% (active)
13,COc1ccc(-c2nc3ccc(C4=NNC(=O)CC4C)cc3[nH]2)cc1 (configuration not stated),-36.5%
14,CCCCCCNC(=O)n1cc(F)c(=O)[nH]c1=O,-15.1%
15,COC(=O)Nc1nc2ccc(Sc3ccccc3)cc2[nH]1,6%
16,Cc1nc(N)nc(N)c1-c1ccc(Cl)c(Cl)c1,-0.1%
17,S=c1nc[nH]c2nc[nH]c12,15.9%
18,O=C(O)c1ccc(-n2nc(-c3ccccc3O)nc2-c2ccccc2O)cc1,-16.1%
19,COC(=O)Nc1nc2ccc(C(=O)C3CC3)cc2[nH]1,69.1% (active)

row,Compound,inhibition
1,CC[C@@H]([C@H](C)O)n1ncn(-c2ccc(N3CCN(c4ccc(OC[C@@H]5CO[C@@](Cn6cncn6)(c6ccc(F)cc6F)C5)cc4)CC3)cc2)c1=O,22.9%
2,COC(=O)Nc1nc2ccc(C(=O)c3cccs3)cc2[nH]1,60% (active)
3,Cc1ccccc1C(=O)Nc1ccc(C(=O)N2CCCC(N(C)C)c3ccccc32)cc1 (configuration not stated),41.5%
4,CSc1ccc2c(c1)C(N1CCN(C)CC1)Cc1ccccc1S2 (configuration not stated),-11.8%
5,COc1c(C)c2c(c(O)c1C/C=C(\C)CCC(=O)OCCN1CCOCC1)C(=O)OC2,-1.65%
6,O=[N+]([O-])c1ccc(O)c2ncccc12,11.1%
7,Cc1ccc2nc(N)[nH]c(=O)c2c1Sc1ccncc1,-56.2%
8,O=C(CCCCCCC(=O)Nc1ccccc1)NO,-32.6%
9,COC(=O)Nc1nc2ccc(S(=O)c3ccccc3)cc2[nH]1 (configuration not stated),8.1%
10,Cc1cc(O)c2ccccc2c1O,50% (active)
11,CCN(CC)CCNc1ccc(CO)c2sc3ccccc3c(=O)c12,7.72%
12,[O-][n+]1ccccc1SSc1cccc[n+]1[O-],-17.4%
13,COCc1c(C(C)C)nc(C(C)C)c(/C=C/[C@@H](O)C[C@@H](O)CC(=O)O)c1-c1ccc(F)cc1,31.8%
14,COc1cc(NCc2ccc3nc(N)nc(N)c3c2C)cc(OC)c1OC,35.8%
15,CC(C)C[C@H](NC(=O)[C@H](Cc1ccccc1)NC(=O)c1cnccn1)B(O)O,19%
16,CN(C)c1ccc2nc3ccc(=[N+](C)C)cc-3sc2c1,-6.83%
17,CCCCCCCCCCCCCCCCCCNC(=O)OC1CCN(C(=O)OC[C@H](COC(=O)N(Cc2cccc[n+]2CC)C(=O)c2ccccc2OC)OC)CC1,-459%
18,NC(=NCCCCCCN=C(N)/N=C(\N)Nc1ccc(Cl)cc1)/N=C(\N)Nc1ccc(Cl)cc1,-1.66%

# Source: PubChem BioAssay AID1117353 (Cheminformatics & Chemogenomics Research Group (CCRG), …, 2015)
